From PubChem BioAssay
Several values for one entry are separate records, joined by “and”; a condition that tells them apart may be missing. Equal entries are not always repeated. Activity calls are given as the source filed them.

How the values were obtained:
[1] = anti-His antibody binders, primary screen, artefact control for SMM control protein annotation, biochemical, small-molecule microarray, 635 nm fluorescence (AID 1128); settings: anti-His Alexa647 antibody binding, higher = more signal;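 note: score merges feature fluorescence with signal-to-noise for each printed compound spot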
[2] = test system: Human papillomavirus type 1a E7 protein (residues 1-88); test: HPV1a E7 small-molecule binders, primary screen, biochemical, small-molecule microarray, residues 1-88, 635 nm (AID 1129); settings: small-molecule microarray binding, fluorescence 635 nm; higher = more signal
[3] = molecular target: Focal adhesion kinase 1 (Homo sapiens) (UniProt Q05397); test: small-molecule microarray binders of FAK, primary screen, biochemical, 635/667 nm fluorescence, BSA, DTT (AID 1130); settings: PTK2 binding, 635 nm fluorescence, higher = more signal;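 note: composite of spot emission at 667 nm and signal to noise over triplicate slides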
[4] = test system: Fibrinogen (Alexa647-labelled); test: fibrinogen binders on compound microarrays, profiling panel, artefact control for SMM control-protein annotation, biochemical, small-molecule microarray, 635/667 nm fluorescence (AID 1131); settings: fibrinogen-A647 binding fluorescence, higher = more signal;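 note: z-score merges 667 nm fluorescence with per-spot signal-to-noise over triplicate slides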
[5] = molecular target: Follistatin (Homo sapiens) (UniProt P19883); test: follistatin binders on small-molecule microarrays, primary screen, biochemical, small-molecule microarray, 635/667 nm fluorescence (AID 1132); settings: FST binding, 635 nm fluorescence, higher = more signal
[6] = molecular target: Fibroblast growth factor 2 (Homo sapiens) (UniProt P09038); test: FGF2 binders on small-molecule microarrays, primary screen, biochemical, small-molecule microarray, 635/667 nm fluorescence (AID 1133); settings: small-molecule microarray binding, FGF2, fluorescence 635/667; higher = more signal
[7] = mitochondrial membrane potential change in A549 cells, profiling panel, cell-based, JC-1 fluorescence, basal, 24 h, 100 nL (AID 1138); settings: higher = more signal;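 note: A549 lung adenocarcinoma cells under basal conditions with no added stimulus; test concentration not given here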
Lefty1 = Lefty1 binders on small-molecule microarrays, primary screen, biochemical, small-molecule microarray, 635/667 nm fluorescence (AID 1139); settings: small-molecule microarray binding, fluorescence 635/667; higher = more signal
[8] = test system: wheat germ agglutinin (Triticum aestivum), Alexa647-labelled; test: wheat germ agglutinin binders on compound microarrays, profiling panel, artefact control for SMM control-protein annotation, biochemical, small-molecule microarray, 635/667 nm fluorescence (AID 1140); settings: WGA-A647 binding, 635 nm fluorescence, higher = more signal;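 note: score merges 667 nm feature emission with signal to noise over triplicate slides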
[9] = molecular target: Luciferin 4-monooxygenase (Photinus pyralis) (UniProt P08659); test: firefly luciferase enzyme inhibitors, primary screen, biochemical, luminescence, purified enzyme, 2006 set (AID 1141); settings: SteadyGlo luminescence, 30 min, higher = more signal, called active from +8 up or from −8 down;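 note: cell-free assay with purified firefly luciferase at 100 ng per well in PBS; test concentration not given here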
Sequence of Luciferin 4-monooxygenase (Photinus pyralis) (P08659 whole entry, looked up): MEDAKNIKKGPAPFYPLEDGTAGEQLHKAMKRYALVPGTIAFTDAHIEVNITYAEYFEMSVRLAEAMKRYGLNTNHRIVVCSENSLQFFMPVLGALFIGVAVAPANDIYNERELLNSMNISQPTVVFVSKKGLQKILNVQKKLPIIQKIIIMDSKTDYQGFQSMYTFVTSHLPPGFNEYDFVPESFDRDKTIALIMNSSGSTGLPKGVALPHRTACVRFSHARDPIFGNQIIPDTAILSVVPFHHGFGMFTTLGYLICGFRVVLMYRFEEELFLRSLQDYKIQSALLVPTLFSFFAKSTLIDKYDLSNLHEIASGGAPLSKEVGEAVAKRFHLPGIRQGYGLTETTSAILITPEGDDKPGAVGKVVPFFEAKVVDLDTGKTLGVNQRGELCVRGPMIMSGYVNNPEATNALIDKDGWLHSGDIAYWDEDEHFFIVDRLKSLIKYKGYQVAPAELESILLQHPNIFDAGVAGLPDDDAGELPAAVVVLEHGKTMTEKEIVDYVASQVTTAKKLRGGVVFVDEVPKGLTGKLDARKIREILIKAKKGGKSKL

Sequence of Follistatin (Homo sapiens) (P19883 whole entry, looked up): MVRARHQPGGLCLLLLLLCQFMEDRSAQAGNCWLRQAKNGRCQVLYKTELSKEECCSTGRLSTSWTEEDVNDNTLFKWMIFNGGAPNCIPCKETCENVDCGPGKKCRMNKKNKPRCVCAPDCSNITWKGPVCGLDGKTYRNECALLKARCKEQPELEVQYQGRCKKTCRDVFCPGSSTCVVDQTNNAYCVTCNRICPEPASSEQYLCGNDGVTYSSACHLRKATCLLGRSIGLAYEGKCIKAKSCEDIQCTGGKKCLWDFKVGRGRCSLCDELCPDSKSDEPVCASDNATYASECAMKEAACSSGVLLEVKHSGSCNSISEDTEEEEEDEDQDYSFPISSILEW
Sequence of Focal adhesion kinase 1 (Homo sapiens) (Q05397 whole entry, looked up): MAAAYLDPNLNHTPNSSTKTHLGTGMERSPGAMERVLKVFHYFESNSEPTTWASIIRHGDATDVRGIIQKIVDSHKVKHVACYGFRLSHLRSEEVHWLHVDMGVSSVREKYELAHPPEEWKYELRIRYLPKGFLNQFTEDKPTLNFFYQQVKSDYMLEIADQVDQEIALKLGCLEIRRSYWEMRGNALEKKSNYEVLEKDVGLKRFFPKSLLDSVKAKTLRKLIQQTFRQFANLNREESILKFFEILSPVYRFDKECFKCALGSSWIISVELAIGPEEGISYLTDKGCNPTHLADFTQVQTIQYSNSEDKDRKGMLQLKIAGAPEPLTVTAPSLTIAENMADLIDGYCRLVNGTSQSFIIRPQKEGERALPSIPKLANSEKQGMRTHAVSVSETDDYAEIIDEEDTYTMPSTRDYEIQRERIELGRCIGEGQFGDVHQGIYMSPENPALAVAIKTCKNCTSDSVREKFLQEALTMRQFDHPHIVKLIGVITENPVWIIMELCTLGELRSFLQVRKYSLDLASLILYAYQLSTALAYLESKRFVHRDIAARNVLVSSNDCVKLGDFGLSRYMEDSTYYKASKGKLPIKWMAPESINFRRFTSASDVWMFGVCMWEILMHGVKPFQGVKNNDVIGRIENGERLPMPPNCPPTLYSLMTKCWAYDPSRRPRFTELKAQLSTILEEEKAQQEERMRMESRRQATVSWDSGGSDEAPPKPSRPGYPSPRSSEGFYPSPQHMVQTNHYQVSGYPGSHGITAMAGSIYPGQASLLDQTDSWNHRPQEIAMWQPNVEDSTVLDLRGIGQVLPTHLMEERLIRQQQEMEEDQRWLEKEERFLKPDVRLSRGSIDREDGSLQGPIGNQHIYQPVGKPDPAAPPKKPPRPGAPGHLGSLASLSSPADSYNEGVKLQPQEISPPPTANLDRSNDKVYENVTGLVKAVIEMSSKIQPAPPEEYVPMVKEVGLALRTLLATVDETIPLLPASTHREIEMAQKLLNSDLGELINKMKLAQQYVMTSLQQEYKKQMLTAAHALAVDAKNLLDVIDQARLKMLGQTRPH
Sequence of Fibroblast growth factor 2 (Homo sapiens) (P09038 whole entry, looked up): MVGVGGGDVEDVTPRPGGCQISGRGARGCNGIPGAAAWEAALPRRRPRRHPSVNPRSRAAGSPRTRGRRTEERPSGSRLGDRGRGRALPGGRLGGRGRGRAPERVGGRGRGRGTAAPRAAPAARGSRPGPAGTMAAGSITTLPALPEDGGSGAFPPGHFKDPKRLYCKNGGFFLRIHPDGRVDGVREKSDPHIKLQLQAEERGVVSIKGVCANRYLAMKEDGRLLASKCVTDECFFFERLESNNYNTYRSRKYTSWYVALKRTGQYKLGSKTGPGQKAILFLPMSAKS

Row | SMILES | composite z-score [1] | composite z-score [2] | composite z-score [3] | composite z-score [4] | composite z-score [5] | composite z-score [6] | z-score [7] | composite z-score (Lefty1) | composite z-score [8] | z-score [9]
1 | C[C@@]1([C@@H](NC(=O)Cc2ccccc2)c2ccc(-c3ccccc3)cc2)C[C@H]1C1CCCCC1 | 1.13 and 1.49 and 1.27 | 1.18 and 1.08 and 0.987 | 0.284 and 0.0485 and 0.83 | 0.666 and 0.314 and 0.934 | 0.153 and -0.222 and -0.138 | -0.131 and -0.0451 and -0.355 | -0.788 and 0.267 and 0.196 | -1.08 and -1.06 and -0.0526 | 1.04 and 0.829 and 1.15 | 0.393 (inactive) and 0.406 (inactive) and 1.92 (inactive)
2 | CCOC(=O)[C@@H]1CC2O[C@]23C[C@@H]1C(=O)N1CCC[C@@H]1[C@H]3O[Si](C)(C)C(C)(C)C (stereo not given in full) | -0.423 and -0.146 | -0.853 and 0.0436 | 0.623 and 0.0915 | -0.607 and -0.0382 | -0.568 and 0.342 | 0.0471 and 1.14 | -0.944 and -0.261 | -0.0485 and 0.69 | -0.616 and -0.276 | 0.316 (inactive) and 0.32 (inactive)
3 | CCCCCN1CC=CC23O[C@@H]4C=CCCOC(=O)C4[C@H]2C(=O)N(C(C)CO)[C@@H]3C1=O (stereo not given in full) | 1.58 and 0.0947 | -0.367 and -0.292 | -0.0918 and 0.206 | -0.458 and 0.0661 | -0.11 and -0.0282 | -0.387 and -1.17 | -0.449 and -0.859 | 0.178 and 0.382 | 0.138 and -0.194 | 0.328 (inactive) and 0.283 (inactive)
4 | C=CCN(C(=O)C1N(CCCCCCO)C(=O)C2C(C(=O)O)C3C=CC21O3)c1ccc(OC)cc1 (stereo not given) | -1.91 and -1.82 | -1.26 and -1.68 | 0.85 and -0.212 | -1.05 and -2.02 | -1.83 and -1.96 | -2.95 and -1.96 | 1.34 and 0.478 | -2.4 and -2.28 | -0.537 and -0.483 | -1.09 (inactive) and -1.38 (inactive)
5 | C=CCN(CCCCC)C(=O)C1N(c2c(Cl)cccc2CO)C(=O)C2C(C(=O)O)C3C=CC21O3 (stereo not given) | -1.91 and -0.805 | -0.751 and -1.1 | -0.845 and -0.37 | -1.41 and -1.31 | -2.55 and -0.968 | -2.42 and -2.09 | -1.02 and -0.472 | -1.6 and -1.98 | -2.05 and -1.28 | 0.975 (inactive) and 0.308 (inactive)
6 | COc1ccc(O[C@H]2C=C[C@@H](c3ccccc3)O[C@@H]2COC(=O)CCC(C)=NO[C@H](C)c2cn([C@H](CO)Cc3ccccc3)nn2)cc1 | 2.33 and 1.58 | -0.0422 and 0.437 | 0.142 and -0.0962 | 0.643 and 0.766 | 0.125 and 0.326 | 0.218 and 0.684 | -1.04 and -0.144 | 0.653 and 0.557 | 0.207 and 0.223 | 0.845 (inactive) and -0.59 (inactive)
7 | CCOC(=O)NN=C1C[C@@H](O)[C@@H](O)[C@@H]2[C@@H]3C(=O)N(Cc4ccc5c(c4)OCO5)C(=O)[C@@H]3CC[C@@H]12 | 0.0648 | 0.449 | -0.0156 | 0.669 | 0.0164 | 0.197 | 1.06 | 0.225 | 0.626 | 0.556 (inactive)
8 | C=CCN(CCCCC)C(=O)C(c1cccs1)N(C(=O)/C=C\C(=O)O)c1c(Cl)cccc1CO (stereo not given) | -2 and 0.586 | -0.682 and -0.485 | -0.519 and -0.564 | -1.31 and -2.3 | -1.36 and -2.16 | -2.06 and -2.71 | -0.634 and 0.534 | -1.88 and -1.54 | -1.74 and -0.357 | -0.0903 (inactive) and -0.46 (inactive)
9 | COC(=O)C1=C(C)N(Cc2ccccc2)C2=C(C(C)=O)[C@H](c3ccccc3)[C@@](O)(C(=O)OC)C(=O)N2[C@@H]1c1ccccc1 | 0.313 and -0.605 | 1.06 and -0.558 | 0.113 and -0.651 | 0.963 and 0.0691 | 0.764 and -0.238 | 0.745 and 0.282 | 3.76 and 1.44 | 0.638 and -0.0574 | 0.493 and -0.348 | -1.12 (inactive) and -2.89 (inactive)
10 | O=C1C[C@]2(c3ccc([N+](=O)[O-])cc3)C(=O)N(Cc3ccccc3)c3cc(CO)ccc3[C@H]2N1C1CCCCC1 | 0.0501 and 1.06 | 0.905 and 0.134 | 0.152 and 0.0229 | -0.437 and -0.106 | 0.585 and 1.41 | 0.368 and 1.02 | -0.38 and 0.277 | 0.507 and 0.482 | -0.329 and 0.59 | 0.302 (inactive) and -0.537 (inactive)
11 | CO[C@H]1COC(=O)CC=C[C@@H](C)COC(=O)[C@H](CCSC)NC(=O)CC=C[C@@H]1C | 0.512 and -0.138 | -0.375 and -0.74 | 0.285 and -0.776 | -1.19 and -1.63 | 1.5 and 1.58 | 1.97 and 1.78 | -1.26 and 0.523 | 1.79 and 1.82 | -0.353 and -1.42 | -0.142 (inactive) and -0.463 (inactive)
12 | C#CCN1C(/C=C/c2ccccc2)C(=O)OC[C@H]1c1ccccc1 (stereo not given in full) | 0.195 and 0.338 | 0.455 and 0.0982 | 0.0124 and 0.142 | -0.106 and 0.137 | 1.28 and 0.768 | 0.441 and 1.07 | -0.411 and -1 | 0.622 and 0.295 | -0.19 and 0.017 | -0.415 (inactive) and 0.754 (inactive)
13 | COC(=O)C1=C(C)N(Cc2ccccc2)[C@]23O[C@](C(=O)OC)(C(=O)N2[C@@H]1c1ccccc1)[C@H]1CCCC(=O)[C@H]13 | 0.677 and 1.34 | 0.312 and 0.104 | -0.035 and 0.215 | 0.753 and 0.377 | 0.372 and 0.544 | 0.349 and 0.456 | 0.455 and -0.75 | 0.784 and 0.694 | 0.528 and -0.124 | -0.5 (inactive) and 0.264 (inactive)
14 | CCN1C(=O)[C@H]2[C@H]3[C@H](O)[C@H](O)CC(=NOC[C@@H](O)COCc4ccco4)[C@@H]3CC[C@H]2C1=O | -0.48 and 2.77 | -1.11 and -1.61 | -0.406 and -0.591 | -0.852 and -0.943 | 1.34 and -0.205 | 1.66 and -0.129 | -0.254 and -1.57 | 1.44 and 0.31 | -0.559 and -0.746 | -0.0037 (inactive) and 0.33 (inactive)
15 | C=CCN(C(=O)C(c1cccs1)N(CCOCCO)C(=O)/C=C\C(=O)O)c1ccc(OC)cc1 (stereo not given) | -0.542 and -1.89 | -0.923 and -1.57 | -0.303 and -0.67 | -0.627 and -1.54 | -0.745 and -1.07 | -0.993 and -1.6 | 0.13 and 1 | -0.208 and -1.45 | -0.628 and -2.28 | 0.286 (inactive) and -2.02 (inactive)
16 | C=CCN(C(=O)C1N(C(C)(C)CO)C(=O)C2C(C(=O)O)C3C=CC21O3)C(C)(C)C (stereo not given) | -0.574 and -1.26 | -0.937 and -0.349 | -0.892 and -0.328 | -2.12 and 0.119 | -1.98 and -1.82 | -2.47 and -2.04 | -0.377 and 0.637 | -2.81 and -2.22 | -1.64 and 0.157 | 0.0864 (inactive) and -0.639 (inactive)
17 | C=CC[C@@H](O)c1ccc(O)c(F)c1 | -1.52 and -0.7 | -0.762 and -1.07 | -0.0427 and -0.9 | -0.755 and -1.22 | -1.12 and -0.0709 | -1.42 and -0.594 | -0.933 and 1.15 | -1.9 and -0.344 | 0.106 and -1.3 | -0.0615 (inactive) and -1.14 (inactive)
18 | CC(CO)N1C(=O)[C@@H]2C3C(=O)OCCC=C[C@H]3OC23C=CCN(Cn2nnc4ccccc42)C(=O)[C@@H]13 (stereo not given in full) | 0.398 and 1.77 | -0.66 and 0.136 | -0.244 and -0.0494 | -0.332 and -0.0118 | -0.93 and 0.345 | -1.31 and -0.224 | -0.469 and -0.766 | -1.34 and 0.247 | -0.711 and -0.23 | 0.0511 (inactive) and 0.399 (inactive)
19 | COC(=O)[C@@]1(Cc2ccc(OC)cc2)[C@H]2c3cc(C(=O)N(C)C)n(Cc4ccc(O)c(OC)c4)c3C[C@H]2CN1C(=O)c1ccccc1 | 1.8 and 2.3 | 1.24 and 1.21 | 0.529 and 0.379 | 0.0218 and 0.962 | 0.231 and 0.715 | -0.913 and -0.134 | 1.73 and 1.22 | -0.268 and -0.542 | 1.39 and 0.989 | 1.75 (inactive) and 1.08 (inactive)
